The results in this text go back to PubChem BioAssay (Tox21).

Records with an inconclusive call do not appear. A number with no mark means an inactive call. The source made the active and inactive calls. Calls follow the shape of the dose curve; as a rule, active = well fitted curve in the direction sought with a large enough effect in the repeat runs; inconclusive = weak or mixed curves; inactive = no such curve, though single readings can be large; an effect the other way counts as inactive or inconclusive.

Experiment [1] addresses Nuclear receptor subfamily 1 group I member 2 (Homo sapiens) (UniProt O75469). Description: Human pregnane X receptor (PXR) small molecule agonists, qHTS assay (AID 1346982). Also: nearly all actives have a fitted effect of over 35% in size. Also: potency is read from the fitted curve at half-maximal effect. An outline of the steps:
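Luciferase signal from ONE-Glo (30 min, room temperature) measured activation of hPXR-driven CYP3A4 reporter expression in PXR-Luc HepG2 cells treated with compounds for 24 hr at 37 C.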

Experiment [2] addresses Nuclear receptor subfamily 1 group I member 2 (Rattus norvegicus) (UniProt Q9R1A7). Put plainly: Rat pregnane X receptor (rPXR) activation by small molecules, qHTS assay (AID 1346983). Also: nearly all actives have a fitted effect of over 20% in size. The following applies: rPXR luciferase reporter cells, One-Glo luminescence, 24 h; active compounds read high. An outline of the steps: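 Cell-based rPXR luciferase reporter assay, 2,000 cells per well, rested 5hr at 37 C before compound addition in DMSO, then 24 hr at 37 C. One-Glo reagent was added and luminescence read after 30 min at room temperature.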
(In general: qHTS replaces the single test concentration by a dilution series.)

In experiment [3] the target is Nuclear receptor subfamily 1 group I member 2 (Homo sapiens) (UniProt O75469). Put plainly: CYP3A4 induction through human pregnane X receptor (PXR) by small molecules, qHTS assay (AID 1346984). Also: nearly all actives have a fitted effect of over 40% in size. Also: potency is read from the fitted curve at half-maximal effect. The procedure, abridged: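 Luminescence readout: luciferase signal after One-Glo (30 min, room temperature), following 3 h at 37C with 3uM final Luciferin-IPA P450 substrate. Cells were DPX-2 (HepG2, PXR/CYP3A4-luc co-transfected) dosed for 24 h.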

The target is the same in experiment [4]. Put plainly: Human pregnane X receptor (PXR) activation by small molecules, qHTS assay (AID 1346985). Also: nearly all actives have a fitted effect of over 40% in size. Also: potency is read from the fitted curve at half-maximal effect. An outline of the steps: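 DPX-2 cells (HepG2 co-transfected with a PXR response element and a CYP3A4-promoter luciferase construct) were seeded at 2,000 per well, rested 5 hr at 37C, then exposed to DMSO-dissolved compounds for 24 hr. Activation was read as luciferase luminescence.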

Experiment [5] addresses Cytochrome P450 2D6 (Homo sapiens) (UniProt P10635). Put plainly: Cytochrome P450 Family 2 Subfamily D Member 6 (CYP2D6) small molecule antagonists: luciferase reporter qHTS assay (AID 1671196). Also: nearly all actives have a fitted effect of over 50% in size. Also: potency is read from the fitted curve at half-maximal effect. As to activity change, negative = inhibition: series mostly up to about 120 µM. An outline of the steps: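 Read-out is luminescence from luciferin formed by CYP2D6 turnover of a proluciferin substrate, recorded as relative luminescence units. Reactions ran 1 h at room temperature after NADPH regeneration solution was added.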
(In a reporter assay the amount or activity of a reporter protein is the signal.)

Experiment [6] concerns the target Cytochrome P450 2C19 (Homo sapiens) (UniProt P33261). Put plainly: Cytochrome P450 Family 2 Subfamily C Member 19 (CYP2C19) small molecule antagonists: luciferase reporter qHTS assay (AID 1671197). Also: series mostly up to about 120 µM; nearly all actives have a fitted effect of over 65% in size. The procedure, abridged:
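Light output is proportional to CYP2C19 activity: proluciferin substrate is converted to luciferin, then detected by a luciferin detection reagent that also stops the 1 h, 37C NADPH-driven reaction. Ketoconazole serves as positive control.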

In experiment [7] the target is Cytochrome P450 2C9 (Homo sapiens) (UniProt P11712). Put plainly: Cytochrome P450 Family 2 Subfamily C Member 9 (CYP2C9) small molecule antagonists: luciferase reporter qHTS assay (AID 1671198). Also: series mostly up to about 120 µM; nearly all actives have a fitted effect of over 50% in size. The procedure, abridged:
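CYP2C9 activity was measured with a P450-Glo proluciferin substrate. Enzyme–substrate mix was held with compound for 10 min at room temperature, then NADPH regeneration solution was added for 1 h at 37C. Luciferin product was read as luminescence.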

Experiment [8] deals with Voltage-gated inwardly rectifying potassium channel KCNH2 (Homo sapiens) (UniProt Q12809). Description: Human Ether-a-go-go-Related Gene (hERG) channel small molecule antagonists: fluorescence cell-based qHTS assay (AID 1671200). Also: series mostly up to about 77 µM; nearly all actives have a fitted effect of over 50% in size. An outline of the steps: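 Thallium flux as potassium surrogate: FluxOR II dye loaded 1 h at room temperature into hERG-expressing U2OS cells, then stimulus buffer added after 10 min. Kinetic 480 nm excitation/540 nm emission read, 2 min.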

Experiment [9] has as its target Cytochrome P450 3A4 (Homo sapiens) (UniProt P08684). Put plainly: Cytochrome P450 Family 3 Subfamily A Member 4 (CYP3A4) small molecule antagonists: luciferase reporter qHTS assay (AID 1671201). Also: nearly all actives have a fitted effect of over 50% in size. Also: potency is read from the fitted curve at half-maximal effect. As to activity change, negative = inhibition: series mostly up to about 120 µM. An outline of the steps:
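Recombinant human CYP3A4 converts a proluciferin substrate to luciferin over 1 h at room temperature after NADPH regeneration solution is added (compound preincubated 10 min); detection reagent stops reaction, luminescence read 20 min later as relative units.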

Experiment [10] has as its target Cytochrome P450 1A2 (Homo sapiens) (UniProt P05177). Put plainly: Cytochrome P450 Family 1 Subfamily A Member 2 (CYP1A2) small molecule antagonists: luciferase reporter qHTS assay (AID 1671199). Also: nearly all actives have a fitted effect of over 50% in size. Also: potency is read from the fitted curve at half-maximal effect. As to activity change, negative = inhibition: series mostly up to about 120 µM. An outline of the steps: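 P450-Glo CYP1A2, 1536-well qHTS: enzyme/proluciferin substrate + cpd (DMSO), 10 min RT; NADPH regen, 1 h RT; detection reagent, 20 min; luminescence, RLU.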
% is scaled to controls: 0 for no effect and ±100 for the full control effect.

Cytochrome P450 2D6 (Homo sapiens), sequence (P10635 whole entry, looked up): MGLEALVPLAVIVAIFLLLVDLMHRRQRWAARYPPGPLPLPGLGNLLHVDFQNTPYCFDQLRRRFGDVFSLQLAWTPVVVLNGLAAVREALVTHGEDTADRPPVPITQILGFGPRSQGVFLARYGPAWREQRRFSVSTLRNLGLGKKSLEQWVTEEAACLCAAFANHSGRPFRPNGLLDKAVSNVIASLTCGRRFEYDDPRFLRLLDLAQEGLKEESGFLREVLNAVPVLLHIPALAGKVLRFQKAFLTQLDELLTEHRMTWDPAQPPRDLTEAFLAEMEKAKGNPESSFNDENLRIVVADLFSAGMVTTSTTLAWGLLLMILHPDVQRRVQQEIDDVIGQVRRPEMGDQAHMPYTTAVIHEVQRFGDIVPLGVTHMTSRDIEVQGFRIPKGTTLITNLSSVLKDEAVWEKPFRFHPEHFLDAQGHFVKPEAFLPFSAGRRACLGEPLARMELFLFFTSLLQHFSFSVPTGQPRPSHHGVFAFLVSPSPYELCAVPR
Voltage-gated inwardly rectifying potassium channel KCNH2 (Homo sapiens), sequence (Q12809 whole entry, looked up): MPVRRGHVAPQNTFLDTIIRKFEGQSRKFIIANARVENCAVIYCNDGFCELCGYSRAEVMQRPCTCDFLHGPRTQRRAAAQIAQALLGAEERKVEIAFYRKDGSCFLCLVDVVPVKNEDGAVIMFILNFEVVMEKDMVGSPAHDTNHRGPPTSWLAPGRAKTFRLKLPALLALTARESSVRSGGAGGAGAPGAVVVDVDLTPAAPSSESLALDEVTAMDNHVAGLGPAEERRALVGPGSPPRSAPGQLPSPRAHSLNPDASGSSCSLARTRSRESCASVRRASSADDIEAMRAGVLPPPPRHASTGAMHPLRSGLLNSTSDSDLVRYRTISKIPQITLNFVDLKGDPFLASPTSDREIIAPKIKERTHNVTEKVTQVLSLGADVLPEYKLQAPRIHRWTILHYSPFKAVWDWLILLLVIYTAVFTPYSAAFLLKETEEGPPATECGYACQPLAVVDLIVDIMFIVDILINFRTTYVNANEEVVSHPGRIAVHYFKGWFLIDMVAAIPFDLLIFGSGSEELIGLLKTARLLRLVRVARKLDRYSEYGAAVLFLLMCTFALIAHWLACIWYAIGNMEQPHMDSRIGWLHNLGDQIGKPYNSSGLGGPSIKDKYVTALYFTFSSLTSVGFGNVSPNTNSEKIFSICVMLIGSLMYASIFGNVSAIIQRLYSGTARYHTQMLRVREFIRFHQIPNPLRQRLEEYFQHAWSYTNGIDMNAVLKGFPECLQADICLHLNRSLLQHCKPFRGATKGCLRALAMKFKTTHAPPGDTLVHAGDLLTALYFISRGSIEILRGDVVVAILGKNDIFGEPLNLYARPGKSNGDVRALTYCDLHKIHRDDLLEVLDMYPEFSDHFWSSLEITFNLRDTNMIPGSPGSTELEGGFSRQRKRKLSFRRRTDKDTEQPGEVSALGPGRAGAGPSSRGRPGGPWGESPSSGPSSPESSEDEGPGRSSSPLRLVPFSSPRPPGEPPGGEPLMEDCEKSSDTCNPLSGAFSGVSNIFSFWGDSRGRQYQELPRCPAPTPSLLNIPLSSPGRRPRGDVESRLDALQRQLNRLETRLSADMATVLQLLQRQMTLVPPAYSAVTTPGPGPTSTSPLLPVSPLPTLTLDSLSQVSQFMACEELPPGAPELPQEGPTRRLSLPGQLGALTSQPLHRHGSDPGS
Nuclear receptor subfamily 1 group I member 2 (Homo sapiens), sequence (O75469 whole entry, looked up): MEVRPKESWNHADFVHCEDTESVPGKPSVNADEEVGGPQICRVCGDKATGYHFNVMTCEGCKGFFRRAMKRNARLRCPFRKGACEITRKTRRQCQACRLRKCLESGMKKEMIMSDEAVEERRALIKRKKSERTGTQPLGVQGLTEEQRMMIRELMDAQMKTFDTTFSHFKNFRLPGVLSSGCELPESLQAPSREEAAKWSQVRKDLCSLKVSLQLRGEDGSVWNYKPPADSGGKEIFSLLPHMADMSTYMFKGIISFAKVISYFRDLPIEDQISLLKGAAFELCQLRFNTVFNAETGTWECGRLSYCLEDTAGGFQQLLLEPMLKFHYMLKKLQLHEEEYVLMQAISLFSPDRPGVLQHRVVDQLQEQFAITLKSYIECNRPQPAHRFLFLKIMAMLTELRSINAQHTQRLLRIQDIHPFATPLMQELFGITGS
Cytochrome P450 2C19 (Homo sapiens), sequence (P33261 whole entry, looked up): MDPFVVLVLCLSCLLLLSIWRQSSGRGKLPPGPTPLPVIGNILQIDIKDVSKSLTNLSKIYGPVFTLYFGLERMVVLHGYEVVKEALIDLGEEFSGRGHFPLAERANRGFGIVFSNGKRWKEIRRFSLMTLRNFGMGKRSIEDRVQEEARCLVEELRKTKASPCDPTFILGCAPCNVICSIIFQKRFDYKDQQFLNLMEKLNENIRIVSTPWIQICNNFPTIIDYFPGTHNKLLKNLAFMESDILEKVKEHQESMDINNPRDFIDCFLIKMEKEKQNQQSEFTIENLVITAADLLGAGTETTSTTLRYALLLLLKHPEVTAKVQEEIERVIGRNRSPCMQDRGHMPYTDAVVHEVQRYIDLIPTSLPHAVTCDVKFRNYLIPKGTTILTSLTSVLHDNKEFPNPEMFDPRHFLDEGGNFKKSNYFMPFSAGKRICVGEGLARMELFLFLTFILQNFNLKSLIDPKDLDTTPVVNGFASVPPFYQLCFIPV
Nuclear receptor subfamily 1 group I member 2 (Rattus norvegicus), sequence (Q9R1A7 whole entry, looked up): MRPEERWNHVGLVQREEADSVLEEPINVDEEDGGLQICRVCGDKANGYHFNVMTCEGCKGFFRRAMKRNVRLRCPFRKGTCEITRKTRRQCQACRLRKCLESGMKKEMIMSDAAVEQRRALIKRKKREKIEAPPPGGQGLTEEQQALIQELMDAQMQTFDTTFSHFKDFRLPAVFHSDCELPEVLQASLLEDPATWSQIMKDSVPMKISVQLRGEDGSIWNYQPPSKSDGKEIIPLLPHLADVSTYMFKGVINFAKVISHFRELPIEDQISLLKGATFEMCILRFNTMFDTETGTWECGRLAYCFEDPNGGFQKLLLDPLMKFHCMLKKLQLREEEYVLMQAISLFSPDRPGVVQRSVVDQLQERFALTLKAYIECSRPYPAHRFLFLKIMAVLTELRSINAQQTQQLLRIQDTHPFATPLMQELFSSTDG
Cytochrome P450 3A4 (Homo sapiens), sequence (P08684 whole entry, looked up): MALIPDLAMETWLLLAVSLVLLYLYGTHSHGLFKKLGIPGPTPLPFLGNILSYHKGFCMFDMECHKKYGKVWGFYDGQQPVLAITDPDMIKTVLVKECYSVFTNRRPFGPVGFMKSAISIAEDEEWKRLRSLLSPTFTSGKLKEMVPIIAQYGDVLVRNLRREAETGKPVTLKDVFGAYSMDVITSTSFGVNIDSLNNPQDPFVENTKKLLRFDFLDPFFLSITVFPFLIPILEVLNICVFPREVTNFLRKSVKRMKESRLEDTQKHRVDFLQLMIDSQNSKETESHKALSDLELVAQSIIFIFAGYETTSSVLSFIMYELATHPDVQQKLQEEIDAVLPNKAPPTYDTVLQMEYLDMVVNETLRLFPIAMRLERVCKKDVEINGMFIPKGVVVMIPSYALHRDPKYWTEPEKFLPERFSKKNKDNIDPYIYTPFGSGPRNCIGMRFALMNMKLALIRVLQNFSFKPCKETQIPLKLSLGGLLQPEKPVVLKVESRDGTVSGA
Cytochrome P450 2C9 (Homo sapiens), sequence (P11712 whole entry, looked up): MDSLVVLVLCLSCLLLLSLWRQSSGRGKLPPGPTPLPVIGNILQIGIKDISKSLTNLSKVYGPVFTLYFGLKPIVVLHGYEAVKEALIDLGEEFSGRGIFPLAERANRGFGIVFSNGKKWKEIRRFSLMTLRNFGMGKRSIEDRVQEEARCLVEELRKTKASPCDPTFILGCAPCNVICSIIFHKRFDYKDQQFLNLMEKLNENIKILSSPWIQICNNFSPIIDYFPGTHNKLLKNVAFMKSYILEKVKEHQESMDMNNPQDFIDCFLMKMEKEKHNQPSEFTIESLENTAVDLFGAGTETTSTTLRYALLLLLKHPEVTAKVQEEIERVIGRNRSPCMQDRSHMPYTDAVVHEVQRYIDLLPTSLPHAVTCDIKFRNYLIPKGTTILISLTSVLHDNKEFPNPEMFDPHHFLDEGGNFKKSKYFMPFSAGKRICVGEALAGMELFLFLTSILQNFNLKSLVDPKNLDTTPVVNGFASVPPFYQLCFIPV
Cytochrome P450 1A2 (Homo sapiens), sequence (P05177 whole entry, looked up): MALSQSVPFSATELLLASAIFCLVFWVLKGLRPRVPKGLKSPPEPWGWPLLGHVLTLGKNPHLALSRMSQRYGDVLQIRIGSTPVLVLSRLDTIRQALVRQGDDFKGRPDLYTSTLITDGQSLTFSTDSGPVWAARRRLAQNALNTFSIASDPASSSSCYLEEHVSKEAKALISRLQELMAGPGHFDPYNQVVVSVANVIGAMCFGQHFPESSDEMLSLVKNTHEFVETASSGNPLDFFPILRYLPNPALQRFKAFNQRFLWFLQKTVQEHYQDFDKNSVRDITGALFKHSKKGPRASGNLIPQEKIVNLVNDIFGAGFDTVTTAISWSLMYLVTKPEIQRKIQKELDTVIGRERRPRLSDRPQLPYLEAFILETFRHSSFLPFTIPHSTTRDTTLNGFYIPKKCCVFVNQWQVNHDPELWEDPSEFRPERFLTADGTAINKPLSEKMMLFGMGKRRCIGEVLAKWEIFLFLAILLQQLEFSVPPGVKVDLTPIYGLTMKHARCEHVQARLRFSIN

For `CC(C)Cn1cnc2c1c(=O)n(C)c(=O)n2C`, the Potency entry in [1], in [3], in experiment [4], in [5], in experiment [6] and in experiment [7] was “inactive” in each case. In addition, the Potency result in experiment [8] and in experiment [9] was “inactive” in each case. For the same compound, the max activation in experiment [2] is 0.329%.

Regarding `CC(C)NCC(O)c1ccc2ccccc2c1` (centres undefined), the Potency result in experiment [1], in experiment [3], in experiment [4], in experiment [6], in experiment [7] and in experiment [8] was “inactive” each time. Also, the Potency entry in experiment [9] is “inactive”. Moreover, the max activation in [2] is -0.315%. Besides, the Potency in [5] is 2.19 µM (active); in experiment [10], 15.5 µM (active).

Take `N[C@@H](CSCCCO)C(=O)O`: the activation in experiment [1] is -4.99% [at 19 µM]. The max activation in experiment [2] was -2.52%. Moreover, the Potency entry in experiment [3] and in experiment [4] was “inactive” throughout. Also, the activity change, negative = inhibition is -4.36% [at 23.6 µM] in experiment [5]; 3.16% [at 23.6 µM] in experiment [6]; 4.77% [at 23.6 µM] in experiment [7]; 12.2% [at 23.6 µM] in [10]; 17.6% [at 15.8 µM] in [8]; 15.6% [at 23.6 µM] in [9].

Regarding `Cn1nnc2c(C(N)=O)ncn2c1=O`, the Potency entry in [1], in experiment [3], in [4], in experiment [6], in experiment [7] and in [10] was “inactive” throughout. The Potency result in [8] and in experiment [9] was “inactive” in each case. For the same compound, the max activation in experiment [2] is -4.63%.

`CN(C)CCCO[C@@H]1[C@H]2OC(C)(C)O[C@H]2O[C@@H]1C(O)CO` (some centres undefined): the Potency result in experiment [1], in [3], in [4], in experiment [5], in experiment [6] and in experiment [7] was “inactive” in each case. Besides, the Potency result in experiment [8] and in [9] was “inactive” each time. In experiment [2], the max activation was -3.96%.

As for `COc1cc2c(cc1OC)C(=O)C(CC1CCN(Cc3ccccc3)CC1)C2` (centres undefined), the Potency result in experiment [1] was “inactive”. The max activation in experiment [2] is -1.76%.

Regarding `CN(C)CCOC(=O)C(c1ccccc1)C1(O)CCCC1` (centres undefined), the Potency result in [1], in experiment [3], in experiment [4], in [7], in [8] and in experiment [9] was “inactive” throughout. The max activation in experiment [2] is 3.01%.

In the case of `CC1CCc2c(N3CCC(O)CC3)c(F)cc3c(=O)c(C(=O)O)cn1c23` (centres undefined), the Potency result in [1], in experiment [3], in [4], in experiment [10], in experiment [8] and in experiment [9] was “inactive” in each case. Besides, the max activation in experiment [2] was -2.67%.

Regarding `CC(=O)Nc1ccc(OC(=O)c2ccccc2OC(C)=O)cc1`, the Potency result in experiment [1], in [3], in [4], in [6], in [7] and in [9] was “inactive” each time. Further, in [2], the max activation is 1.26%.

Regarding `Cc1ncc([N+](=O)[O-])n1CC(C)O` (centres undefined), the Potency entry in [1], in experiment [3], in experiment [5], in experiment [6], in experiment [7] and in experiment [10] was “inactive” in each case. Besides, the Potency entry in [8] and in [9] was “inactive” each time. For the same compound, the max activation in experiment [2] was -2.68%.

For `CC(C)OC(=O)OCOP(=O)(CO[C@H](C)Cn1cnc2c(N)ncnc21)OCOC(=O)OC(C)C`, the Potency entry in experiment [1], in experiment [3], in experiment [4], in experiment [5], in experiment [6] and in experiment [10] was “inactive” throughout. In addition, the Potency result in [8] is “inactive”. In experiment [2], the max activation was -6.83%.

With `OC[C@H]1O[C@@H](O[C@@H]2[C@@H](CO)O[C@](O)(CO)[C@H]2O)[C@H](O)[C@@H](O)[C@H]1O`, the Potency result in experiment [1], in experiment [3], in [4], in [5], in experiment [6] and in [7] was “inactive” throughout. Also, the Potency entry in experiment [8] and in experiment [9] was “inactive” in each case. For the same compound, the max activation in experiment [2] is -1.58%.

For `C=CCN1C[C@H](C(=O)N(CCCN(C)C)C(=O)NCC)C[C@@H]2c3cccc4[nH]cc(c34)C[C@H]21`, the Potency in experiment [1] was 29.8 µM (active); in experiment [3] it was 12.6 µM (active); in experiment [4], 15.8 µM (active); in experiment [5] it was 2.45 µM (active); in [9], 0.977 µM (active). Also, in experiment [2], the max activation is -1.45%. The Potency result in [6], in experiment [7] and in [10] was “inactive” each time.

For the compound `CC(C)(C)NC[C@H](O)COc1cccc2c1CCCC2=O`, the Potency result in experiment [1], in experiment [3], in experiment [4], in [6], in [7] and in [10] was “inactive” throughout. The Potency entry in experiment [8] and in experiment [9] was “inactive” throughout. Also, the max activation in experiment [2] was 0.088%.

As to `CC1(C)O[C@H]2CC(=O)OC[C@]23[C@H]2CC[C@@]4(C)[C@H](c5ccoc5)OC(=O)[C@H]5O[C@]54[C@]2(C)C(=O)C[C@@H]13`, the Potency entry in experiment [1], in [3], in experiment [4], in experiment [5], in experiment [6] and in experiment [7] was “inactive” in each case. In addition, the Potency entry in experiment [10] and in experiment [8] was “inactive” throughout. The max activation in [2] is 5.81%.

As to `Nc1nc(-c2ccccc2)c(Br)c(=O)[nH]1`, the Potency result in experiment [1], in [3], in [4], in experiment [5], in experiment [6] and in experiment [7] was “inactive” throughout. For the same compound, the Potency result in experiment [10], in [8] and in [9] was “inactive” in each case. In addition, the max activation in experiment [2] was -0.177%.

Consider `CCNC(=O)NCc1cccc(Cl)c1`, for which the Potency result in [1], in experiment [3], in [4], in experiment [5], in experiment [6] and in experiment [7] was “inactive” each time. Further, the Potency entry in experiment [10] and in experiment [8] was “inactive” in each case. For the same compound, the max activation in [2] was -1.55%.

For `Cc1c(NC(=O)c2cccnc2)c(=O)n(-c2ccccc2)n1C`, the Potency result in [1], in experiment [3], in experiment [4], in [5], in experiment [7] and in experiment [8] was “inactive” in each case. In experiment [9], the Potency result is “inactive”. The max activation in [2] was -1.68%.

With `CCC[C@@H]1C[C@@H](C(=O)N[C@@H]([C@H]2O[C@H](SC)[C@H](O)[C@@H](O)[C@H]2O)[C@@H](C)O)N(C)C1`, the Potency result in [1], in experiment [3], in experiment [4], in [5], in [6] and in [7] was “inactive” in each case. Further, the Potency entry in experiment [10] and in experiment [9] was “inactive” each time. In addition, in experiment [2], the max activation is 0.287%.
